The record followed here is publication PMC4336329 (PLoS ONE, 2015).

Hit rate of the full screen: of about 310,000 compounds, about 14,000 (4.5%) showed an effect of 50% or more. The effect is printed as a negative number. This is one part of a sample in which strong results are shown more often than they occur.
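Note: peak tail current of the secondary pulse compared with the same well before compound.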

In this test the target is human ether-à-go-go-related gene (hERG) potassium channel (human, UniProt Q12809). Nature of the test: primary screen, population patch clamp on CHO cells stably expressing hERG; higher = less effect of the substance.
Chain of human ether-à-go-go-related gene (hERG) potassium channel (Q12809 whole entry, looked up): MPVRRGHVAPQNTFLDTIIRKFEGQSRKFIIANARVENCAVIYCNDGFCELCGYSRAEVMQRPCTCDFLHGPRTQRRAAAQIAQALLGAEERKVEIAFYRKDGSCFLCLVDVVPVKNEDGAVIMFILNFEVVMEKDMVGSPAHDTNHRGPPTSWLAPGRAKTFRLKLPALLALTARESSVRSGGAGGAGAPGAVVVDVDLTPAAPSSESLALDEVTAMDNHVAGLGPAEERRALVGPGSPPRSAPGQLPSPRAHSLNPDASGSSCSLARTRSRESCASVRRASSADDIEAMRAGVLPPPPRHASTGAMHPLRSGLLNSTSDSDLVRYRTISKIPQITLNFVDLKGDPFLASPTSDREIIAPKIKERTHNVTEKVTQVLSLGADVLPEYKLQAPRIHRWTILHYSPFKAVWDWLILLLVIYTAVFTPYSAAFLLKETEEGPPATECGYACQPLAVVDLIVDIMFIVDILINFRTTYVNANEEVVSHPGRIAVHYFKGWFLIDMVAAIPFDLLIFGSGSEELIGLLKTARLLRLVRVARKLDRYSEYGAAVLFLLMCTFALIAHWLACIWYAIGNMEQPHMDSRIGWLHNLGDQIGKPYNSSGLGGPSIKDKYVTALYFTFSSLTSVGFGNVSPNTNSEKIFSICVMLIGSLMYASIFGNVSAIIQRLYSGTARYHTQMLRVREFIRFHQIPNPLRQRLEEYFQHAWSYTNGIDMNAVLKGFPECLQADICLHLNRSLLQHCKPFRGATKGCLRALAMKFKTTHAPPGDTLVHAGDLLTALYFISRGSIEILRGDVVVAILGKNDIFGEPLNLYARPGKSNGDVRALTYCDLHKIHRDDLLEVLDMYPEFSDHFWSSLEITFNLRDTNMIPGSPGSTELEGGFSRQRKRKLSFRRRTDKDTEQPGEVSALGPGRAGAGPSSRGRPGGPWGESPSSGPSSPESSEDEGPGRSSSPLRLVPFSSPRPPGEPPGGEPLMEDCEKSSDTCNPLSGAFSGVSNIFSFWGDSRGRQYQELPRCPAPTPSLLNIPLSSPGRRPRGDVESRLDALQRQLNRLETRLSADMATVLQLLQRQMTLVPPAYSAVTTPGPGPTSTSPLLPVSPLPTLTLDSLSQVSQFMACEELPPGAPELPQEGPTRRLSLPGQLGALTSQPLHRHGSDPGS
As to `CCOC(=O)C1(Cc2cccc(OC)c2)CCN(Cc2cccc3c2OCO3)CC1`, the “hERG current change (%, negative = inhibition) at 10uM” value is recorded as -39.4%.

For `O=C(C1=C[C@H](c2coc3ccccc3c2=O)C[C@H](OCc2ccc(CO)cc2)O1)N1CCOCC1`, the “hERG current change (%, negative = inhibition) at 10uM” value is -49.7%.

In the case of `CCC(C)(C)NC(=O)C(c1ccccc1)N(Cc1cccs1)C(=O)Cn1nnc2ccccc21` (centres unmarked), the “hERG current change (%, negative = inhibition) at 10uM” value was 7.58%.

On to `O=C(C1CCOCC1)N1CCC(CO)(CCc2ccccc2)CC1`, for which the “hERG current change (%, negative = inhibition) at 10uM” value was 5.29%.

In the case of `Cc1cc(=O)n(C)c(=O)n1CCCNc1ccccc1.O=C(O)C(=O)O`, the “hERG current change (%, negative = inhibition) at 10uM” value came to -4.01%.

In the case of `N=c1c2c(-c3ccccc3)c(-c3ccccc3)oc2ncn1CCN1CCOCC1`, the “hERG current change (%, negative = inhibition) at 10uM” value was -70.8%.

Turning to `O=C(Nc1nccs1)C1CCN(S(=O)(=O)c2cccs2)CC1`, the “hERG current change (%, negative = inhibition) at 10uM” value stood at -24.1%.

With `COc1ccc(CC2(CO)CCN(S(=O)(=O)N(C)C)CC2)cc1`, the “hERG current change (%, negative = inhibition) at 10uM” value is recorded as 9.82%.

Take `Cc1cnc(NC(=O)CCCNC(=O)c2ccc(Cl)cc2)s1`: the “hERG current change (%, negative = inhibition) at 10uM” value came to 12.8%.

On to `CCOC(=O)C1CCCN(C(=O)c2ccc(-c3ccc([N+](=O)[O-])cc3)o2)C1` (centres unmarked), for which the “hERG current change (%, negative = inhibition) at 10uM” value is on record as -56.1%.

As to `CCOc1ccc(NC(=O)[C@@H]2CCCN2C(=O)c2cccs2)cc1S(=O)(=O)N1CCOCC1`, the “hERG current change (%, negative = inhibition) at 10uM” value is on record as 6.27%.

Consider `Cc1cc(C)cc(NC(=O)CSc2nc(=O)n(CCCN3CCOCC3)c3c2CCCC3)c1`, for which the “hERG current change (%, negative = inhibition) at 10uM” value is reported as -55.2%.

For the compound `O=C(Nc1c(C(=O)N2CCOCC2)cnn1-c1ccccc1)c1ccc([N+](=O)[O-])cc1`, the “hERG current change (%, negative = inhibition) at 10uM” value is on record as -16%.

For the compound `CCN(CC)CCC(c1ccc2c(c1)OCO2)c1c(O)cc(OC)cc1OC` (centres unmarked), the “hERG current change (%, negative = inhibition) at 10uM” value is -73.4%.

In the case of `CN1CCC(N(CCc2ccccc2)C(=O)CCC(=O)O)CC1`, the “hERG current change (%, negative = inhibition) at 10uM” value is -1.87%.

Consider `CNC(=O)/C(C#N)=C/c1c(N2CCCCCC2)nc2ccccn2c1=O`, for which the “hERG current change (%, negative = inhibition) at 10uM” value turned out to be 10.2%.

Take `CC(C)(C)C(=O)N1CCN(CCN2C(=O)c3cccc4cccc(c34)C2=O)CC1`: the “hERG current change (%, negative = inhibition) at 10uM” value is 3.09%.

With `COc1ccc(Cl)cc1NC(=O)COC(=O)C1CCCCC1`, the “hERG current change (%, negative = inhibition) at 10uM” value is reported as 7.15%.

As for `O=C1C(=O)N(CCN2CCOCC2)C(c2ccccc2F)/C1=C(\O)c1ccc(S(=O)(=O)N2CCOCC2)cc1` (centres unmarked), the “hERG current change (%, negative = inhibition) at 10uM” value worked out at 11.5%.

As for `CN=c1scc(-c2ccccc2F)n1/N=C(\C)c1cccnc1`, the “hERG current change (%, negative = inhibition) at 10uM” value is recorded as -28.9%.

For `Cc1ccc(C)c(NC(=O)CN(C)C(=O)c2ccc(-n3cncn3)c([N+](=O)[O-])c2)c1`, the “hERG current change (%, negative = inhibition) at 10uM” value is on record as -26.7%.

Turning to `Cc1nc2ccccc2c(=O)n1-c1ccc(NS(=O)(=O)c2cc(F)ccc2F)cc1`, the “hERG current change (%, negative = inhibition) at 10uM” value was determined as -11.7%.

Consider `CCC(Sc1ccc2nnc(-c3ccc(F)cc3)n2n1)C(=O)OC` (centres unmarked), for which the “hERG current change (%, negative = inhibition) at 10uM” value amounted to -48.3%.

With `Cc1ccc(S(=O)(=O)NC(=NC2CCCCC2)c2ccc(F)cc2)cc1`, the “hERG current change (%, negative = inhibition) at 10uM” value is recorded as -4.09%.

In the case of `COc1cccc(C(=O)NCc2cccnc2)c1`, the “hERG current change (%, negative = inhibition) at 10uM” value is reported as 1.54%.

Take `COc1ccc2[nH]c(C(=O)NCc3ccccc3)c(C)c2c1.Cl`: the “hERG current change (%, negative = inhibition) at 10uM” value is reported as 7.03%.

Take `O=C(NNC(=S)Nc1ccc(Cl)c(Cl)c1)c1cccc([N+](=O)[O-])c1`: the “hERG current change (%, negative = inhibition) at 10uM” value worked out at 36%.

For the compound `COc1ccccc1CNCc1ccc(OC)c(OC)c1OC.O=C(O)C(=O)O`, the “hERG current change (%, negative = inhibition) at 10uM” value was -8%.

Turning to `Cc1cc(C)c(S(=O)(=O)N2CCN(C(=O)c3ccc4c(c3)OCO4)CC2)c(C)c1`, the “hERG current change (%, negative = inhibition) at 10uM” value is listed as -31.4%.

`C=CCOc1ccccc1CN1CCSCC1`: the “hERG current change (%, negative = inhibition) at 10uM” value is reported as -11.2%.

Turning to `O=C1CC2(CCCCCC2)Oc2ccccc21`, the “hERG current change (%, negative = inhibition) at 10uM” value is recorded as -6.74%.

`Cc1nc2ccccc2c(=O)n1/N=C/c1ccc(O)cc1O`: the “hERG current change (%, negative = inhibition) at 10uM” value is on record as 10.4%.

Consider `CC(C)C[C@H](NC(=O)C1(c2ccccc2)CCN(C(=O)OC(C)(C)C)CC1)C(=O)N1CCC[C@H]1C(=O)O`, for which the “hERG current change (%, negative = inhibition) at 10uM” value is given as 9.37%.

Take `Cc1ccc(NC(=S)N(CCCN2CCOCC2)Cc2ccco2)cc1`: the “hERG current change (%, negative = inhibition) at 10uM” value is reported as 4.36%.

For `Cc1ccc(C)c(NC(=O)c2cccc(Oc3ccc([N+](=O)[O-])cc3Cl)c2)c1`, the “hERG current change (%, negative = inhibition) at 10uM” value was -4.21%.

Regarding `C=CCNC(=S)N1CCN(CCN=CC2=C(O)CC(c3ccco3)CC2=O)CC1` (centres unmarked), the “hERG current change (%, negative = inhibition) at 10uM” value was -25.8%.

For the compound `Cn1c(=O)n(C)c2cc([N+](=O)[O-])c(N3CCN(C(=O)c4ccc(F)cc4)CC3)cc21`, the “hERG current change (%, negative = inhibition) at 10uM” value is reported as -44%.

As for `Nc1cc(=O)[nH]c(=O)n1-c1ccc(Cl)cc1`, the “hERG current change (%, negative = inhibition) at 10uM” value was 15.2%.

With `COc1ccc(Br)cc1C(=O)Nc1ccccc1-c1ccccc1`, the “hERG current change (%, negative = inhibition) at 10uM” value is reported as -2.5%.

With `COc1ccc(N2CCN(CCCNC(=O)Cn3c(=O)c4cccn4c4cccnc43)CC2)cc1`, the “hERG current change (%, negative = inhibition) at 10uM” value is reported as -57.2%.

Take `CCOc1ccc(C(C)NC(=O)c2ccccc2OCc2c(C)noc2C)cc1OCC` (centres unmarked): the “hERG current change (%, negative = inhibition) at 10uM” value is -23.8%.

Turning to `CCN1CCN(C(c2ccc(OC)cc2)C(O)C(=O)c2c[nH]c3ccccc23)CC1` (centres unmarked), the “hERG current change (%, negative = inhibition) at 10uM” value is recorded as -69%.

In the case of `O=C(Nc1ccnn1C1CCN(C/C=C/c2ccccc2)CC1)C1CCCC1`, the “hERG current change (%, negative = inhibition) at 10uM” value is on record as -73%.

Regarding `CC(CCc1ccccc1)N1CCN(Cc2ccccc2)CC1` (centres unmarked), the “hERG current change (%, negative = inhibition) at 10uM” value was -75.2%.
